# PubChem BioAssay (EPA / NIEHS)
# Results filed as inconclusive are left out. Calls of active or inactive are those of the source. The calls were made as follows: active = hit-call score of the fitted dose curve at least 0.9, where 1 is the maximum; inconclusive = response in the unintended direction; inactive = score below 0.9.
# Legend:
# [1] = target: Cellular tumor antigen p53 (Homo sapiens) (UniProt P04637); assay: TOX21_p53_BLA_p2_ratio: Tox21 HCT-116 p53 Agonism Beta-lactamase Assay, Ratio, Phase 2 (AID 2283592)
# Sequence of Cellular tumor antigen p53 (Homo sapiens) (P04637 whole entry, looked up): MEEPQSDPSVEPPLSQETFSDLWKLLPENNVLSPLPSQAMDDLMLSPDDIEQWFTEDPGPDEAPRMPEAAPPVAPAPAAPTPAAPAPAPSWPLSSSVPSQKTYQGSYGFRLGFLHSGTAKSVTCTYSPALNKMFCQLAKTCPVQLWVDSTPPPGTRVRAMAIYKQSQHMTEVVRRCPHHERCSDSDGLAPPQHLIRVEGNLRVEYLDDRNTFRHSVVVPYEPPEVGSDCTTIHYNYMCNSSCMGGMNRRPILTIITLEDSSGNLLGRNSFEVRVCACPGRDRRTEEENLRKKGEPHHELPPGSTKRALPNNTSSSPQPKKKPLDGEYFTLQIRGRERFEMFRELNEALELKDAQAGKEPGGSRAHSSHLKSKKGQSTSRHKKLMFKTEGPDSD
# How it was run: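 Read-out is the blue/green (460/530 nm, 405 nm excitation) ratio after 2 h CCF4-AM loading, fitted as gain versus DMSO. Compounds, pinned at 217-fold dilution from DMSO stocks, stayed 16 h on HCT-116 beta-lactamase reporter cells seeded 5 h earlier.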
# [2] = TOX21_p53_BLA_p3_viability: Viability Assessment in the Tox21 HCT-116 p53 Agonism Beta-lactamase Assay, Phase 3 (AID 2283593);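 also: cells exposed to compound for 16 h before reading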
# How it was run: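 Cellular ATP was quantified by CellTiter-Glo luminescence, read after 30 min at room temperature. Beforehand, HCT116 cells (4000/well) received compound 5 h post-seeding, 217-fold diluted from DMSO, then incubated 16 h at 37C.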
# [3] = target: Cellular tumor antigen p53 (Homo sapiens) (UniProt P04637); assay: TOX21_p53_BLA_p3_ratio: Tox21 HCT-116 p53 Agonism Beta-lactamase Assay, Ratio, Phase 3 (AID 2283596)
# How it was run: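 Cells were seeded at 4000/well, rested 5 h at 37C, then dosed with DMSO compound solutions (217-fold dilution) for 16 h. CCF4-AM substrate was loaded for 2 h at room temperature, and the 460/530 nm emission ratio was fitted for gain of signal versus DMSO.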
# [4] = target: Cellular tumor antigen p53 (Homo sapiens) (UniProt P04637); assay: TOX21_p53_BLA_p5_ratio: Tox21 HCT-116 p53 Agonism Beta-lactamase Assay, Ratio, Phase 5 (AID 2283599)
# How it was run: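 Beta-lactamase reporter ratio (blue 460 nm over green 530 nm, 405 nm excitation) after 2 h CCF4-AM loading, in HCT-116 cells exposed 16 h at 37 C to compounds pinned at 217-fold dilution. Increases relative to DMSO baseline scored.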
# [5] = TOX21_p53_BLA_p5_viability: Viability Assessment in the Tox21 HCT-116 p53 Agonism Beta-lactamase Assay, Phase 5 (AID 2283600)
# How it was run: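 Viability came from CellTiter-Glo ATP luminescence, read after 30 min at room temperature. Before this, HCT-116 p53-bla cells (4000/well) had 16 hours of compound exposure at 37C, with DMSO stocks diluted 217-fold on transfer.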
# [6] = target: Cellular tumor antigen p53 (Homo sapiens) (UniProt P04637); assay: TOX21_p53_BLA_p4_ratio: Tox21 HCT-116 p53 Agonism Beta-lactamase Assay, Ratio, Phase 4 (AID 2283601)
# How it was run: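 Signal is the blue/green (460nm/530nm) ratio of cleaved versus uncleaved CCF4-AM substrate, read after 2 h substrate loading. Cells were HCT116 carrying the p53-responsive beta-lactamase reporter, dosed 16 h at 37C, 5% CO2; CellTiter-Glo measured in parallel.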
# [7] = TOX21_p53_BLA_p4_viability: Viability Assessment in the Tox21 HCT-116 p53 Agonism Beta-lactamase Assay, Phase 4 (AID 2283597);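 also: hits lower the luminescence signal meaning cytotoxicity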
# How it was run: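 Cytotoxicity as reduced cellular ATP (CellTiter-Glo luminescence, 30 min room temperature), measured in the same wells following the CCF4 FRET p53 reading. Human HCT-116 cells received compounds in DMSO (217-fold dilution) for 16 h.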
# [8] = target: THRA (gene 7067) (UniProt P10827); assay: TOX21_TRA_COA_Antagonist_Followup_ratio: Tox21 Thyroid Hormone Receptor alpha Antagonism through Coactivator Recruitment Follow-Up Assay, Ratio (AID 2283953)
# Sequence of THRA (gene 7067) (P10827 whole entry, looked up, the tested form may be a part): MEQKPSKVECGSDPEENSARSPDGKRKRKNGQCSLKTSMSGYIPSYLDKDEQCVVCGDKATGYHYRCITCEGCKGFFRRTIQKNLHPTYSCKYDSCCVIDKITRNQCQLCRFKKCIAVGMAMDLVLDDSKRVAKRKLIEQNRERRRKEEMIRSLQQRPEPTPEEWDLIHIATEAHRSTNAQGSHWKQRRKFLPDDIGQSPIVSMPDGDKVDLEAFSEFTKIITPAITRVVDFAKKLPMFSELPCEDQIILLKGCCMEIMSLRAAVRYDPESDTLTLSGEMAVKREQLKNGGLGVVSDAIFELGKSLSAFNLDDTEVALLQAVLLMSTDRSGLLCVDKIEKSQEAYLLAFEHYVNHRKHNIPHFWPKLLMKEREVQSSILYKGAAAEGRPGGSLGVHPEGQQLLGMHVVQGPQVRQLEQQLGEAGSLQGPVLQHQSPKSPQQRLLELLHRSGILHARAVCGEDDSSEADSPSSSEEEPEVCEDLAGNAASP
# How it was run: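 We measured antagonism of T3-type coactivator recruitment using a TR-FRET ratio (emission 520 and 495 nm) between a Tb-labelled anti-GST antibody on TRα LBD (2.5 nM) and SRC-2 peptide (200 nM). Activity was scaled between DMSO and T3 wells.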
# [9] = target: THRB (gene 7068) (UniProt P10828); assay: TOX21_TRB_BLA_Antagonist_Followup_ratio: Tox21 Thyroid Hormone Receptor beta Antagonism Beta-lactamase (BLA) Follow-Up Assay, Ratio (AID 2283958)
# Sequence of THRB (gene 7068) (P10828 whole entry, looked up, the tested form may be a part): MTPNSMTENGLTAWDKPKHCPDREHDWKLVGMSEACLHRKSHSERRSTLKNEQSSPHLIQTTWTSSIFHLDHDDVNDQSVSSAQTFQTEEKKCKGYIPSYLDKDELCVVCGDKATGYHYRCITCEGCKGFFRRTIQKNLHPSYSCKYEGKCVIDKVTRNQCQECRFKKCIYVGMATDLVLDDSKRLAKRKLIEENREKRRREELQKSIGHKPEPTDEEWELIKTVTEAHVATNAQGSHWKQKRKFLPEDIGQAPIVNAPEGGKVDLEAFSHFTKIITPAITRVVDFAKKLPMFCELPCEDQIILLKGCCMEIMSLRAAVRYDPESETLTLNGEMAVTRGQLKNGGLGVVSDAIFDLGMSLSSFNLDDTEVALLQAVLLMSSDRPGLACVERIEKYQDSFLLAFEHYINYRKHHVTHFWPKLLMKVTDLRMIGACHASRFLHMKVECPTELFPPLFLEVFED
# How it was run: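 Using charcoal-stripped 2% FBS medium, human TRβ-LBD/GAL4 reporter HEK293T cells received test compounds for 18 h. The endpoint is the cleaved-to-uncleaved substrate ratio (460/530 nm).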
# [10] = TOX21_TRB_BLA_Antagonist_Followup_viability: Viability Assessment in the Tox21 Thyroid Hormone Receptor beta Antagonism Beta-lactamase (BLA) Follow-Up Assay (AID 2283961)
# How it was run: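 ATP-based CellTiter-Glo luminescence (30 min, room temperature) run in the same wells as the TRβ-bla readout. Cells: GeneBLAzer HEK293T expressing GAL4-TRβ LBD, exposed 18 h at 37C to compounds at 11 concentrations in triplicate, stripped-serum medium.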
# [11] = target: THRB (gene 7068) (UniProt P10828); assay: TOX21_TRB_COA_Antagonist_Followup_ratio: Tox21 Thyroid Hormone Receptor beta Antagonism through Coactivator Recruitment Follow-Up Assay, Ratio (AID 2283967)
# How it was run: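 Coactivator recruitment to the GST-tagged TRb ligand-binding domain (5.0 nM) was read as the 520/495 nm TR-FRET ratio, using 200 nM fluorescein SRC-2 peptide and 2 nM terbium anti-GST. Scaled between DMSO and T3 wells; loss of signal fitted.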
# [12] = target: Retinoic acid receptor RXR-alpha (Homo sapiens) (UniProt P19793); assay: TOX21_TR_RXR_BLA_Antagonist_Followup_ratio: Tox21 Thyroid Hormone Receptor beta Retinoid X Receptor alpha (RXRa) Antagonism Beta-lactamase (BLA) Follow-Up Assay, Ratio (AID 2283972)
# Sequence of Retinoic acid receptor RXR-alpha (Homo sapiens) (P19793 whole entry, looked up): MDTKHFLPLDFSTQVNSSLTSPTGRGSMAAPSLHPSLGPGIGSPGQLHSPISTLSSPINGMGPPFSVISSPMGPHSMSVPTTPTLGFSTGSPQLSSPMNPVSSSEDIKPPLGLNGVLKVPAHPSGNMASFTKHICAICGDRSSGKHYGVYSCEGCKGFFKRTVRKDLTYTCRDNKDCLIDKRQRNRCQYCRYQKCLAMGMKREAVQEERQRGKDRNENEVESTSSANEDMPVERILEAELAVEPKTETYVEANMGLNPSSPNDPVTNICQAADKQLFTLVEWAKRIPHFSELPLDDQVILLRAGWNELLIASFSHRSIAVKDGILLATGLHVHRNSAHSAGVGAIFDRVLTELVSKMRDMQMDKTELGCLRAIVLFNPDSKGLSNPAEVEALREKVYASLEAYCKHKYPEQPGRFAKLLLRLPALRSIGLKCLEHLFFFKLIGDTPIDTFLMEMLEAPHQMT
# How it was run: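 After 5 h attachment at 37C, HEK293T RXRa-bla cells (2,500/well, 2% charcoal-stripped FBS, no phenol red) received compounds at 11 concentrations in triplicate for 16 h. Beta-lactamase read as 460:530 nm ratio after 2 h RT substrate loading.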
compound,measurement,setting,value
CC(=O)OCC1=C(C(=O)O)N2C(=O)[C@@H](NC(=O)Cc3cccs3)[C@H]2SC1,outcome,[1],inactive
same,outcome,[2],inactive
same,outcome,[3],inactive
same,outcome,[4],inactive
same,outcome,[5],inactive
same,outcome,[6],inactive
CCSC(=O)N(CC)CC,outcome,[1],inactive
same,outcome,[2],inactive
same,outcome,[3],inactive
same,outcome,[4],inactive
CCN(CC)CCOC(=O)c1cccnc1,outcome,[1],inactive
same,outcome,[2],inactive
same,outcome,[3],inactive
same,outcome,[4],inactive
same,outcome,[5],inactive
CCOC(=O)c1ccccc1O,outcome,[1],inactive
same,outcome,[2],inactive
same,outcome,[3],inactive
same,outcome,[4],inactive
same,outcome,[5],inactive
O=C1Nc2ccc([N+](=O)[O-])cc2C1=O,AC50,[1],74.4 µM (active)
same,outcome,[2],inactive
same,AC50,[3],85.2 µM (active)
same,AC50,[4],82.1 µM (active)
same,outcome,[5],inactive
same,AC50,[6],72.8 µM (active)
CC(C)=O,outcome,[1],inactive
same,outcome,[2],inactive
same,outcome,[3],inactive
same,outcome,[4],inactive
same,outcome,[5],inactive
same,outcome,[6],inactive
O=P(O)(O)OC(Cn1cncn1)(Cn1cncn1)c1ccc(F)cc1F,outcome,[1],inactive
same,outcome,[2],inactive
same,outcome,[3],inactive
same,outcome,[4],inactive
same,outcome,[5],inactive
N#Cc1c(F)cccc1F,outcome,[1],inactive
same,outcome,[2],inactive
same,outcome,[3],inactive
same,outcome,[4],inactive
same,outcome,[5],inactive
same,outcome,[6],inactive
C[C@]12CCC(=O)C=C1CC[C@@H]1[C@@H]2[C@@H](O)C[C@@]2(C)[C@H]1CC[C@]2(O)C(=O)COP(=O)(O)O,outcome,[1],inactive
same,outcome,[2],inactive
same,outcome,[3],inactive
same,outcome,[4],inactive
same,outcome,[5],inactive
same,outcome,[6],inactive
O=C(NCN1CCOCC1)c1cnccn1,outcome,[1],inactive
same,outcome,[2],inactive
same,outcome,[3],inactive
same,outcome,[4],inactive
same,outcome,[5],inactive
same,outcome,[6],inactive
Oc1cn2c(n1)Nc1ccc(Cl)c(Cl)c1C2,outcome,[1],inactive
same,outcome,[2],inactive
same,outcome,[3],inactive
same,outcome,[4],inactive
same,outcome,[5],inactive
same,outcome,[6],inactive
Cc1c(N)cccc1Cl,outcome,[1],inactive
same,outcome,[2],inactive
same,outcome,[3],inactive
same,outcome,[4],inactive
same,outcome,[5],inactive
c1ccc(CSCc2ccccc2)cc1,outcome,[1],inactive
same,outcome,[2],inactive
same,outcome,[3],inactive
same,outcome,[4],inactive
same,outcome,[5],inactive
same,outcome,[6],inactive
COc1ccccc1OC(=O)Oc1ccccc1OC,outcome,[1],inactive
same,outcome,[2],inactive
same,outcome,[3],inactive
same,outcome,[7],inactive
same,outcome,[6],inactive
CCN(CC)CCNC(=O)c1ccc(NC(C)=O)cc1,outcome,[1],inactive
same,outcome,[2],inactive
same,outcome,[3],inactive
same,outcome,[4],inactive
same,outcome,[5],inactive
same,outcome,[6],inactive
Cc1cccc(C)c1NC(=O)CC12CCCN1CCC2,outcome,[1],inactive
same,outcome,[2],inactive
same,outcome,[3],inactive
same,outcome,[4],inactive
same,outcome,[5],inactive
same,outcome,[6],inactive
N[C@H](CO)C(=O)O,outcome,[1],inactive
same,outcome,[2],inactive
same,outcome,[3],inactive
same,outcome,[4],inactive
same,outcome,[5],inactive
same,outcome,[6],inactive
CCc1cc(S(=O)(=O)O)c2cc(C(C)C)cccc1-2,outcome,[1],inactive
same,outcome,[2],inactive
same,outcome,[3],inactive
same,outcome,[4],inactive
same,outcome,[5],inactive
O=C(Oc1ccccc1)Oc1ccccc1,outcome,[1],inactive
same,outcome,[2],inactive
same,outcome,[3],inactive
same,outcome,[4],inactive
same,outcome,[6],inactive
CO/N=C(\C(=O)N[C@@H]1C(=O)N2C(C(=O)O)=C(CSc3nc(=O)c(O)nn3C)CS[C@H]12)c1csc(N)n1,outcome,[1],inactive
same,outcome,[2],inactive
same,outcome,[3],inactive
same,outcome,[4],inactive
same,outcome,[6],inactive
CCCOc1ccc2nc(NC(=O)OC)sc2c1,AC50,[1],0.653 µM (active)
same,outcome,[2],inactive
same,AC50,[3],3.42 µM (active)
same,AC50,[4],2.75 µM (active)
same,outcome,[5],inactive
same,AC50,[6],1.66 µM (active)
same,outcome,[8],inactive
same,outcome,[9],inactive
same,outcome,[10],inactive
same,outcome,[11],inactive
same,outcome,[12],inactive
CCCc1ccc(C(=O)O)cc1,outcome,[1],inactive
same,outcome,[2],inactive
same,outcome,[3],inactive
same,outcome,[4],inactive
same,outcome,[5],inactive
same,outcome,[6],inactive
CO[Si](CCCCl)(OC)OC,outcome,[1],inactive
same,outcome,[2],inactive
same,outcome,[3],inactive
same,outcome,[4],inactive
same,outcome,[6],inactive
Cn1nnc2c(C(N)=O)ncn2c1=O,outcome,[1],inactive
same,outcome,[2],inactive
same,outcome,[3],inactive
same,outcome,[4],inactive
same,outcome,[5],inactive
same,outcome,[6],inactive
CCn1cc(C(=O)O)c(=O)c2cc(F)c(N3CCNCC3)nc21,outcome,[1],inactive
same,outcome,[2],inactive
same,outcome,[3],inactive
same,outcome,[4],inactive
same,outcome,[6],inactive
CCC(CO)(CO)COCC(CC)(CO)CO,outcome,[1],inactive
same,outcome,[2],inactive
same,outcome,[3],inactive
same,outcome,[4],inactive
same,outcome,[5],inactive
same,outcome,[6],inactive
O=C(Nc1ccc(/C=C/c2ccc(NC(=O)c3cc(S(=O)(=O)O)c4cccnc4c3O)cc2S(=O)(=O)O)c(S(=O)(=O)O)c1)c1cc(S(=O)(=O)O)c2cccnc2c1O,outcome,[1],inactive
same,outcome,[2],inactive
same,outcome,[3],inactive
same,outcome,[4],inactive
same,outcome,[5],inactive
same,outcome,[6],inactive
N#Cc1cc2ccccc2c2ccccc12,outcome,[1],inactive
same,outcome,[2],inactive
same,outcome,[3],inactive
same,outcome,[4],inactive
same,outcome,[6],inactive
NCCCC[C@H](N)C(=O)O,outcome,[1],inactive
same,outcome,[2],inactive
same,outcome,[3],inactive
same,outcome,[4],inactive
same,outcome,[6],inactive
CCCCN(CCCC)CCCOC(=O)c1ccc(N)cc1,outcome,[1],inactive
same,outcome,[2],inactive
same,outcome,[3],inactive
same,outcome,[4],inactive
same,outcome,[5],inactive
same,outcome,[6],inactive
C=C1CC[C@@H]2[C@](C)(CO)[C@H](O)CC[C@@]2(C)[C@@H]1C/C=C1/C(=O)OC[C@H]1O,outcome,[1],inactive
same,outcome,[2],inactive
same,outcome,[3],inactive
same,outcome,[4],inactive
same,outcome,[6],inactive
